Laboratory results reported in PubChem BioAssay (NCI).
About 83,000 compounds went through this panel and 20% of them were active in at least one assay; those are over-represented in the sample as a whole.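 Cell lines were cultured in 96-well plates, exposed to a single compound concentration, and assessed for percent growth 48 hours later.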 A number with no mark means an inactive call. Calls of active or inactive are those of the source. Rule for the calls: active = growth percent below 10; inactive = the rest.

How the values were obtained:
Test in all cases: NCI-60 one-dose screen, 48 h (100 = growth as untreated, 0 = no growth, -100 = all killed)
Conditions in all cases: 10 µM unless noted
NCI-H23 lung = system: NCI-H23 lung
NCI-H226 lung = system: NCI-H226 lung
NCI-H322M lung = system: NCI-H322M lung
HOP-62 NSCLC = system: HOP-62 NSCLC
NCI-H460 lung = system: NCI-H460 lung
HOP-92 NSCLC = system: HOP-92 NSCLC
NCI-H522 lung = system: NCI-H522 lung
A549/ATCC NSCLC = system: A549/ATCC NSCLC
786-0 renal = system: 786-0 renal
COLO 205 colon = system: COLO 205 colon
DU-145 prostate = system: DU-145 prostate
K-562 leukemia = system: K-562 leukemia
MALME-3M melanoma = system: MALME-3M melanoma
MDA-MB-231 breast = system: MDA-MB-231 breast
RXF 393 renal = system: RXF 393 renal
SF-268 CNS = system: SF-268 CNS
SF-295 CNS = system: SF-295 CNS
SF-539 CNS = system: SF-539 CNS
UACC-257 melanoma = system: UACC-257 melanoma
M14 melanoma = system: M14 melanoma

Row | SMILES | growth (NCI-H23 lung) [%] | growth (NCI-H226 lung) | growth (NCI-H322M lung) [%] | growth (HOP-62 NSCLC) | growth (NCI-H460 lung) | growth (HOP-92 NSCLC) | growth (NCI-H522 lung) | growth (A549/ATCC NSCLC) [%] | growth (786-0 renal) | growth (COLO 205 colon) | growth (DU-145 prostate) [%] | growth (K-562 leukemia) | growth (MALME-3M melanoma) | growth (MDA-MB-231 breast) | growth (RXF 393 renal) | growth (SF-268 CNS) [%] | growth (SF-295 CNS) | growth (SF-539 CNS) | growth (UACC-257 melanoma) | growth (M14 melanoma)
1 | COc1ccc(-c2cc(-c3cc(OC)ccc3OC)nc(SCC(C)=O)c2C#N)cc1 | 76.1 | 83.4% | 97.6 | 75.5% | 78.8% | 38.2% | 54.9% | 49.4 | 75% | 78.2% | 73.7 | 72.2% | 92% | 50.9% | -0.171% (active) | 65.8 | 58.5% | 64.9% | 93.5% | 69.8%
2 | COC(=O)c1nc(-c2ccccc2)oc1S(=O)(=O)N1CCCC(C)C1 (stereo not given) | 87.8 | 90.6% | 90.2 | 107% | 102% | 72.7% | 28.6% | 96.8 | 59.1% | 67.7% | 91.3 | 17.7% | 78.2% | 76.8% | 78.8% | 85.8 | 108% | 85% | 82.3% | 39.3%
3 | CCCCCCCCn1ccc2cc(NC(=O)CN=[N+]=[N-])ccc21 | 102 | 95.4% | 102 | 114% | 107% | 111% | 88.3% | 100 | 94.1% | 118% | 108 | 93.5% | 109% | 101% | 104% | 97.9 | 100% | 106% | 103% | 109%
4 | CS(=O)(=O)Nc1cc(-c2ccc3ncnc(Nc4ccc(F)c(Cl)c4)c3c2)ccc1Cl | 48.9 | 70.1% | 24.7 | 64.7% | 44.7% | -6.71% (active) | 19% | 31.6 | 50.3% | 58.7% | 39.8 | 39.4% | 53.4% | 54.3% | 22% | 52.7 | 15.6% | 52.1% | 59.6% | 46.8%
5 | CC(O)Cc1c[nH]c(=O)[nH]c1=O (stereo not given) | 102 | 109% | 132 | -56.4% (active) | 103% | 111% | 110% | 93.7 | 109% | -66.5% (active) | 97.9 | 126% | 142% | 112% | 192% | 90 | 112% | 110% | 92.7% | 102%
6 | O=C(/C=C/c1cccc(Oc2ccccc2)c1)c1ccc(Nc2nc(Nc3ccc(F)cc3)nc(Nc3ccc(Cl)cc3)n2)cc1 | 77.1 | 113% | 93.8 | 104% | 108% | -6.77% (active) | 109% | 90.2 | 96.1% | 103% | 117 | 11.5% | 90.4% | 108% | 96.6% | 99.9 | 104% | 116% | 109% | 106%
7 | CCCCn1c(NC(C)=O)c(S(=O)(=O)c2ccccc2)c2nc3ccccc3nc21 | 94 | 92.5% | 105 | 173% | 110% | 4.95% (active) | 94.9% | 97.1 | 105% | 127% | 104 | 69.3% | 98.9% | 109% | 86.8% | 96.7 | 111% | 97.6% | 99.6% | 106%
8 | N#Cc1c(-c2ccccc2)nc2c(c(-c3ccccc3)nn2-c2ccccc2)c1-c1ccc(N2CCCCC2)cc1 | 93.9 | 89.1% | 97.2 | 95.9% | 103% | 98.7% | 98.6% | 87.9 | 98.5% | 104% | 103 | 92.7% | 98.6% | 97.7% | 115% | 101 | 97.9% | 100% | 93.3% | 90.8%
9 | CN(C)CCC(CCN(C)C)(C(=O)O)c1ccccc1 | 107 | 106% | 103 | 94% | 104% | 84.9% | 88.2% | 99 | 105% | 108% | 115 | 98.1% | 97.5% | 97.2% | 112% | 107 | 103% | 95.3% | 99.7% | 99.2%
10 | Cc1ccc2c(c1)nc(C)n2-c1ncnc2c1CC(C)c1cc(O)ccc1N2C (stereo not given) | 65.7 | 74.1% | 64 | 37.8% | 19.7% | 24.7% | 23.6% | 31 | 33.4% | 98.5% | 42.1 | 14.8% | 48.9% | 50.8% | 10.7% | 44.1 | 11.1% | 28.7% | 17.9% | 15%
11 | Cc1oc(-c2ccc(Cl)cc2)nc1C1=NN(C(=O)c2ccncc2)C(c2ccccc2)C1 (stereo not given) | 87.3 | 84.6% | 93.7 | 107% | 98.6% | 96.1% | 86.6% | 87.7 | 83.4% | 108% | 101 | 85.9% | 101% | 76.7% | 82.3% | 89.2 | 89.4% | 95.6% | 103% | 99.2%
12 | Cc1ccc(OCCOCCOCCOCCOCCOc2ccc(C)n(O)c2=S)c(=S)n1O | 14.1 | 6.73% (active) | 21.5 | 10.5% | 3.62% (active) | 34.3% | 25.8% | 13.2 | -0.0239% (active) | 10.4% | 17.3 | 14.5% | 16.5% | 29.8% | 40.6% | 12.5 | 16.8% | 1.52% (active) | -3.93% (active) | -4.25% (active)
13 | CC1(C)CC(=O)C2=C(C1)C(c1ccc(Cl)cc1)n1ncc(C#N)c1N2 (stereo not given) | 99.6 | 94.8% | 90.9 | 104% | 106% | 99.3% | 85.7% | 101 | 98.9% | 109% | 108 | 106% | 102% | 93.6% | 107% | 103 | 101% | 87.6% | 101% | 108%
14 | Cc1ccc(-c2csc(NC(=O)CSc3nc(N)cc(N)n3)n2)cc1 | 42.7 | 96.3% | 87 | 50.9% | 78.6% | 89.3% | 54.6% | 62.7 | 72.2% | 50.8% | 77.2 | 20.1% | 57.9% | 67.5% | 92.1% | 73.6 | 50.2% | 76.9% | 79.9% | 67.8%
15 | O=C(C1=Cc2cc3ccccc3n2Cc2cnnn21)c1ccc(F)cc1 | 98.9 | 98.8% | 99.1 | 109% | 106% | 102% | 91.3% | 96.3 | 99.1% | 117% | 97.7 | 87.4% | 101% | 105% | 103% | 100 | 97.8% | 101% | 107% | 107%
16 | Cc1cc(NCCCNc2ccnc3cc(Cl)ccc23)nc(Nc2ccc(C(=O)N3CCCCC3)cc2)n1 | 52.5 | 108% | 17.8 | 73.8% | 9.68% (active) | 83.8% | -11.6% (active) | 20.5 | -29.5% (active) | -32.1% (active) | 36.6 | 0.0536% (active) | -90.5% (active) | -38.7% (active) | -63.9% (active) | 10.2 | -34% (active) | -75.1% (active) | -72.9% (active) | -68.3% (active)
